Here are results for one sequence from paper PMC7862700, “An all-to-all approach to the identification of sequence-specific readers for epigenetic DNA modifications on cytosine”.

Common to all, as to experiment: DAPPL (digital affinity profiling via proximity ligation, sequencing); 10 mM Tris-HCl pH 7.5, 50 mM NaCl, 1 mM DTT, 4% glycerol, room temperature, 30 min; GST-TFs on glutathione beads, 16-mer random dsDNA library, 0.1% formaldehyde crosslink after washing; high values mean tight binding
In one assay the target is T1, FEV (Homo sapiens, UniProt Q99581 1-238).
T1 sequence: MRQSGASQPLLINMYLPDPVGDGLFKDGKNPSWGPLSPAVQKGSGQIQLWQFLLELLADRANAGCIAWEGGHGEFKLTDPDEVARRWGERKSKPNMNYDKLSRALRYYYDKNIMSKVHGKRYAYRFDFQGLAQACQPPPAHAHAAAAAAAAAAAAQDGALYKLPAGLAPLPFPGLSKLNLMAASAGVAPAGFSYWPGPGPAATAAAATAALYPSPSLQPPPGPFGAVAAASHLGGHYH
The conditions noted are these: protein: recombinant; tags: N-terminal GST; dsDNA, one strand shown. Summed up:
(§1)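 Binding signal is each hexamer's read frequency for a factor divided by its frequency in the tag-only sample. The factors were GST-fused human transcription factors from yeast, captured on glutathione beads, DNA-barcoded and pooled with that sample. Pools were incubated with 200 nmole of a random double-stranded 16-mer DNA library in Tris/NaCl/DTT/glycerol buffer at room temperature for 30 min, then washed, crosslinked with 0.1% formaldehyde, proximity-ligated with BsaI/T4 ligase (1 h, 37 °C), PCR-amplified and sequenced on an Illumina NextSeq500.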

For a further assay, the target named is ETV5 (Homo sapiens, UniProt P41161 1-510). The conditions noted are these: protein: recombinant; tags: N-terminal GST; dsDNA, one strand shown. Put shortly: as §1
Sequence of ETV5 (P41161 whole entry): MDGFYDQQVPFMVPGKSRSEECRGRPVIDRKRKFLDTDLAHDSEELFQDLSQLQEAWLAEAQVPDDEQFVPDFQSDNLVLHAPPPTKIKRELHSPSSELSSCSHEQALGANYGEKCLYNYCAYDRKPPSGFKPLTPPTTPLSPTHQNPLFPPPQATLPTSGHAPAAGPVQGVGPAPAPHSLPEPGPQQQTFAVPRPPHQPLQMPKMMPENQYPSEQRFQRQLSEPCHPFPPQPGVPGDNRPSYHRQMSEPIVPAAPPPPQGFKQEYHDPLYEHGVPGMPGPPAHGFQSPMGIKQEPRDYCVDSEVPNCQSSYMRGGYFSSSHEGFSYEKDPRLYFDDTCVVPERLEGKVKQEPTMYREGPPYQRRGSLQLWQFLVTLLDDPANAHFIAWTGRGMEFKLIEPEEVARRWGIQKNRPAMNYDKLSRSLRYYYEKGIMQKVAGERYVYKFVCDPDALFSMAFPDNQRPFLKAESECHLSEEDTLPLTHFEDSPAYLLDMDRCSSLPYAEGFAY
For a further assay, the target named is HSF1 (Homo sapiens, UniProt Q00613 1-529). The conditions noted are these: protein: recombinant; tags: N-terminal GST; chain copies: 3; dsDNA, one strand shown. Put shortly:
as §1

The target in a further assay is T2, SPIC (Homo sapiens, UniProt Q8N5J4 1-248).
T2 sequence: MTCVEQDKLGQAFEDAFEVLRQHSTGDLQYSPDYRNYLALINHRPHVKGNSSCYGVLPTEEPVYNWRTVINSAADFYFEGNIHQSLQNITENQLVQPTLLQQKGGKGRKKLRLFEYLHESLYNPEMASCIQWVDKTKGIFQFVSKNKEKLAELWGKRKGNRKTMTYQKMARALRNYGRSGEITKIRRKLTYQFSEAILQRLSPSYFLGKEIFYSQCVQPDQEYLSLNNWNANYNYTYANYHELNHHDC
The conditions noted are these: protein: recombinant; tags: N-terminal GST; dsDNA, one strand shown. Put shortly: as §1

A further assay deals with ELF4 (Homo sapiens, UniProt Q99607 1-663). The conditions noted are these: protein: recombinant; tags: N-terminal GST; dsDNA, one strand shown. Summed up: as §1
Sequence of ELF4 (Q99607 whole entry): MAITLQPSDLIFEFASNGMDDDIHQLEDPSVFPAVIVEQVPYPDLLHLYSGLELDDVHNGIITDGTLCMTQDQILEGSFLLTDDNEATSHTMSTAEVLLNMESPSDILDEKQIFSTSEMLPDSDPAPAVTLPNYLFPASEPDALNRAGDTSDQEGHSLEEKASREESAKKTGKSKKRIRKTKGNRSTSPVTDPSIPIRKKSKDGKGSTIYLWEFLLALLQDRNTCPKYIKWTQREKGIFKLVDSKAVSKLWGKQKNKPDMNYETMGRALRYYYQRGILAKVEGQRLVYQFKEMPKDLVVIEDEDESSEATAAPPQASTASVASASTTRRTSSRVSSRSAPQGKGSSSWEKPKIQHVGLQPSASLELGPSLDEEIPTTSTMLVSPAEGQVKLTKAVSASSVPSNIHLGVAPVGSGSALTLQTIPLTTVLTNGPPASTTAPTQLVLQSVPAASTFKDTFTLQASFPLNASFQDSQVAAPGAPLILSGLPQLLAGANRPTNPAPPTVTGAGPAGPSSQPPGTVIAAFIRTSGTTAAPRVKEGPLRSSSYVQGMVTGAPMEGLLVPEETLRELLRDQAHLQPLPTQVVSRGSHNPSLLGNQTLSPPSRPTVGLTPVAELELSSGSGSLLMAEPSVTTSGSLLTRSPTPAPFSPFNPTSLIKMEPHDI
Another assay has as its target T3, ELK4 (Homo sapiens, UniProt P28324-2 1-405).
T3 sequence: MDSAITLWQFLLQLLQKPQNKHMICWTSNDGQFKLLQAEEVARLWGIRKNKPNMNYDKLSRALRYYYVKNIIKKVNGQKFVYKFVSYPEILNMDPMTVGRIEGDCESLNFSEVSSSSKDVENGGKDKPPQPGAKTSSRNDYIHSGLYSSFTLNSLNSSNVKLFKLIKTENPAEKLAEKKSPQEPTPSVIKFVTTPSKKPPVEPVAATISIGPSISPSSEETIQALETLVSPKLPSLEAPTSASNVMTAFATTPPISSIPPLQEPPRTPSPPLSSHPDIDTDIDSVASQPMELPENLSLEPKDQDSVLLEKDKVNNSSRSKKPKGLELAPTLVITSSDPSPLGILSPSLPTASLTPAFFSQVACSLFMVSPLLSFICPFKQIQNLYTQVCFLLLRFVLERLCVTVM
The conditions noted are these: protein: recombinant; tags: N-terminal GST; dsDNA, one strand shown. Put shortly:
as §1

Another assay addresses T4, ETV2 (Homo sapiens, UniProt O00321 1-342).
T4 sequence: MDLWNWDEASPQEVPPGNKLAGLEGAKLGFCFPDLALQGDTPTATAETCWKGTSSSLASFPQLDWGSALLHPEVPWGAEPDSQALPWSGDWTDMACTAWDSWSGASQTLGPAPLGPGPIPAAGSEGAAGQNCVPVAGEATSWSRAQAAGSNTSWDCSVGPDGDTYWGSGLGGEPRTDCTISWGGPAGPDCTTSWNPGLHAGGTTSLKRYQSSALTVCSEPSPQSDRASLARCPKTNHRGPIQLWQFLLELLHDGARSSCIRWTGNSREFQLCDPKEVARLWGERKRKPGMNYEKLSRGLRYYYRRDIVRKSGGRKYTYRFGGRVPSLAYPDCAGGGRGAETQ
The conditions noted are these: protein: recombinant; tags: N-terminal GST; dsDNA, one strand shown. Summed up:
as §1

The next assay has as its target T5, ELF3 (Homo sapiens, UniProt P78545 1-371).
T5 sequence: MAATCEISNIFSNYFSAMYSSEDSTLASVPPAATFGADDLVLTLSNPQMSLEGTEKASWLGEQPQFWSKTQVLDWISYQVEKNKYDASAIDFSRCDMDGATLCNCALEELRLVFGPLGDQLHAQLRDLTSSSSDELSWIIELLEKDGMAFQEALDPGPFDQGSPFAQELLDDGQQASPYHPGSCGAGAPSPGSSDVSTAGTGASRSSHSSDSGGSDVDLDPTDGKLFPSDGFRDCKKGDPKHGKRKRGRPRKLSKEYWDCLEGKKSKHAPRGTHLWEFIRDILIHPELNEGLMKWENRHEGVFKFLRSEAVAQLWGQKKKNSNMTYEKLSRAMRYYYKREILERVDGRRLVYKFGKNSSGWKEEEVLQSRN
The conditions noted are these: protein: recombinant; tags: N-terminal GST; dsDNA, one strand shown. Summed up: as §1

The target of another assay is CRX (Homo sapiens, UniProt O43186 1-299). The conditions noted are these: protein: recombinant; tags: N-terminal GST; dsDNA, one strand shown. Put shortly: as §1
Sequence of CRX (O43186 whole entry): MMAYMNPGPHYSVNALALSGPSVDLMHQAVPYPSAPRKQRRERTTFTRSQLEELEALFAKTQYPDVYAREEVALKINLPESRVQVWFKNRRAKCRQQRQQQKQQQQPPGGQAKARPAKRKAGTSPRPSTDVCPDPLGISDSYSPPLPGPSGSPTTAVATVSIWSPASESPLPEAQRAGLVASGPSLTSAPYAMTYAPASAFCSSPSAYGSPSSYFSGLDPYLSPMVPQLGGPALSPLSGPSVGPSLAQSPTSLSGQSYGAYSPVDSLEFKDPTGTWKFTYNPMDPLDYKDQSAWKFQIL
The target of the next assay is ETV1 (Homo sapiens, UniProt P50549 1-477). The conditions noted are these: protein: recombinant; tags: N-terminal GST; dsDNA, one strand shown. Summed up: as §1
Sequence of ETV1 (P50549 whole entry): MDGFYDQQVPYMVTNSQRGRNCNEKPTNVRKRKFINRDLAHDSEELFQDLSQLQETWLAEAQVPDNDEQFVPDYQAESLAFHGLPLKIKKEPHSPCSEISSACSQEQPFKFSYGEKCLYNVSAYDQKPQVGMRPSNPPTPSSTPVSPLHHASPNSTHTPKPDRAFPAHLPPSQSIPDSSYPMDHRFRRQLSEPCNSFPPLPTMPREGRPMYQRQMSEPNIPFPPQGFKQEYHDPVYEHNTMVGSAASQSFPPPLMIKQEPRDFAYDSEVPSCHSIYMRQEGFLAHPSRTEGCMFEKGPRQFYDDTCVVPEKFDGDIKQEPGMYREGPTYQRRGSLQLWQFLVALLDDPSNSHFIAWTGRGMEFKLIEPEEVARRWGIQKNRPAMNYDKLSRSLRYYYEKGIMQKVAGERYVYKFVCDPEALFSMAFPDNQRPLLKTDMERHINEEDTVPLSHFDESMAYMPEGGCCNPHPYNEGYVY
The next assay has as its target T6, ERF (Homo sapiens, UniProt P50548 1-548).
T6 sequence: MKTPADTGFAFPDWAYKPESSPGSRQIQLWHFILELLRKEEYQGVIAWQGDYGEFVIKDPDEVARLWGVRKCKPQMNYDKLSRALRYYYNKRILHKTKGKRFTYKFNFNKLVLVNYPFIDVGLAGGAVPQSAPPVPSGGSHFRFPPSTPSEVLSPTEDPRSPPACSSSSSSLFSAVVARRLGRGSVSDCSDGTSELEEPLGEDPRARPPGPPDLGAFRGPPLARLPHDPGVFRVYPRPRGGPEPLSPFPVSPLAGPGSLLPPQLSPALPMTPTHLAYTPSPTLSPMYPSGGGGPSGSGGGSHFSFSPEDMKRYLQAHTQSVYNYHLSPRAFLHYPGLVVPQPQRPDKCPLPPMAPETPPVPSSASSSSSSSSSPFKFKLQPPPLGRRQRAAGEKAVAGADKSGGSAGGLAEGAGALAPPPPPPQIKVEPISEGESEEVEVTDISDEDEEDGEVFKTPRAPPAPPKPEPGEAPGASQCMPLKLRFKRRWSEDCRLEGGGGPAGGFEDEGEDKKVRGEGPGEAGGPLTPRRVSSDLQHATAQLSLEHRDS
The conditions noted are these: protein: recombinant; tags: N-terminal GST; dsDNA, one strand shown. Put shortly: as §1

The target in a further assay is T7, ETV3L (Homo sapiens, UniProt Q6ZN32 1-361).
T7 sequence: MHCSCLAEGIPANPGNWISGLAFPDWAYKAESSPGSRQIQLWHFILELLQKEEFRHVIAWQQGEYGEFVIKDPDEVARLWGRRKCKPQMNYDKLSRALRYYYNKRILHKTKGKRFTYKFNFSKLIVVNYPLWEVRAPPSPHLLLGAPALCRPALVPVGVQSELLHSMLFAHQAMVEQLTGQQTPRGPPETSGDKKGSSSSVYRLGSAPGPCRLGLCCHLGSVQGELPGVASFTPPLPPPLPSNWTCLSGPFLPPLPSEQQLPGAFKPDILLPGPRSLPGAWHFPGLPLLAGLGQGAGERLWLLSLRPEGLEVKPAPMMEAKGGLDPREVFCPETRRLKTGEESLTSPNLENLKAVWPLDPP
The conditions noted are these: protein: recombinant; tags: N-terminal GST; dsDNA, one strand shown. Put shortly: as §1

The next assay addresses T8, ETS2 (Homo sapiens, UniProt P15036 1-469).
T8 sequence: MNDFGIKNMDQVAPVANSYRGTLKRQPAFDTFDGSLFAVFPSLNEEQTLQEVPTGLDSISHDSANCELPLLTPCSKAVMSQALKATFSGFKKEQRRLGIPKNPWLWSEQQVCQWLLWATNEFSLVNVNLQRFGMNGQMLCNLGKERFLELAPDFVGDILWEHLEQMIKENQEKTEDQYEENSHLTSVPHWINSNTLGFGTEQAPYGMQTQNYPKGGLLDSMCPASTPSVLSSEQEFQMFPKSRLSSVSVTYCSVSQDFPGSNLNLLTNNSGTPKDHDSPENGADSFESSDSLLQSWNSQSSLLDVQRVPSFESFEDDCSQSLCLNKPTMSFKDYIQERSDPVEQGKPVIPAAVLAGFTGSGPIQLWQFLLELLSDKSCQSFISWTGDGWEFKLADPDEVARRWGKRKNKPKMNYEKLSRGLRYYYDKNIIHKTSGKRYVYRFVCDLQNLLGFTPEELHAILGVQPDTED
The conditions noted are these: protein: recombinant; tags: N-terminal GST; dsDNA, one strand shown. Summed up: as §1

The target in the next assay is T9, SPDEF (Homo sapiens, UniProt O95238 1-335).
T9 sequence: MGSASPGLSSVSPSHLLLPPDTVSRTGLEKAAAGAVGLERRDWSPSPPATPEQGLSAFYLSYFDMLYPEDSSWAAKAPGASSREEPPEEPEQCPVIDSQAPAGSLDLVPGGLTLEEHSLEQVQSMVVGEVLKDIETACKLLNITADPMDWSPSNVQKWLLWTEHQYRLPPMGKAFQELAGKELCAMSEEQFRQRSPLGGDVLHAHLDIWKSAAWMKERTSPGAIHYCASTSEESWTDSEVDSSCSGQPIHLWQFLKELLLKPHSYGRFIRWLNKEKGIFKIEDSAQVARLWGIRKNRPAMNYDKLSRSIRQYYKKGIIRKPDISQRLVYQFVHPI
The conditions noted are these: protein: recombinant; tags: N-terminal GST; dsDNA, one strand shown. Put shortly: as §1

In another assay the target is T10, ETV7 (Homo sapiens, UniProt Q9Y603 1-341).
T10 sequence: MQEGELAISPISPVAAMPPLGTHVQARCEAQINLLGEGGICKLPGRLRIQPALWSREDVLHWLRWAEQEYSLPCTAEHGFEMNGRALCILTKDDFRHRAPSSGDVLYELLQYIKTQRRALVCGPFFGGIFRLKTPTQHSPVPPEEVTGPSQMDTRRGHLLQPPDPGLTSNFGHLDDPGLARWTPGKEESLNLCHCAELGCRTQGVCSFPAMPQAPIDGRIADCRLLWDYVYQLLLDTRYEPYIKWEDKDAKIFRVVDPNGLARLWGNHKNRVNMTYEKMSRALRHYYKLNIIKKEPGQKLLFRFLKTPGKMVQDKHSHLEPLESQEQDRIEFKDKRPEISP
The conditions noted are these: protein: recombinant; tags: N-terminal GST; dsDNA, one strand shown. Summed up:
as §1

In a further assay the target is T11, ELF5 (Homo sapiens, UniProt Q9UKW6-2 1-255).
T11 sequence: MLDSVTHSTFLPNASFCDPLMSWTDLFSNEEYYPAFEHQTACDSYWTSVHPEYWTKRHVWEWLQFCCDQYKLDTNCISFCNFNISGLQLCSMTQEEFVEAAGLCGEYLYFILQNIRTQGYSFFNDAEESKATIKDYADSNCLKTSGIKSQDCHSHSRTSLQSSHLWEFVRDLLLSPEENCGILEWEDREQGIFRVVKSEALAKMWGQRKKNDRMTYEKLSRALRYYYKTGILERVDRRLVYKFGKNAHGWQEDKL
The conditions noted are these: protein: recombinant; tags: N-terminal GST; dsDNA, one strand shown. Put shortly:
as §1

The target of another assay is T12, ETV3 (Homo sapiens, UniProt P41162-2 1-143).
T12 sequence: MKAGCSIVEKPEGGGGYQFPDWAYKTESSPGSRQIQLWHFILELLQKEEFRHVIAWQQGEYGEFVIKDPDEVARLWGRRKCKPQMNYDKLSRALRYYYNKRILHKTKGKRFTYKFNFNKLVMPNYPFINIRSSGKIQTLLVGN
The conditions noted are these: protein: recombinant; tags: N-terminal GST; dsDNA, one strand shown. Put shortly: as §1

The target of another assay is ETV6 (Homo sapiens, UniProt P41212 1-452). The conditions noted are these: protein: recombinant; tags: N-terminal GST; dsDNA, one strand shown. Put shortly: as §1
Sequence of ETV6 (P41212 whole entry): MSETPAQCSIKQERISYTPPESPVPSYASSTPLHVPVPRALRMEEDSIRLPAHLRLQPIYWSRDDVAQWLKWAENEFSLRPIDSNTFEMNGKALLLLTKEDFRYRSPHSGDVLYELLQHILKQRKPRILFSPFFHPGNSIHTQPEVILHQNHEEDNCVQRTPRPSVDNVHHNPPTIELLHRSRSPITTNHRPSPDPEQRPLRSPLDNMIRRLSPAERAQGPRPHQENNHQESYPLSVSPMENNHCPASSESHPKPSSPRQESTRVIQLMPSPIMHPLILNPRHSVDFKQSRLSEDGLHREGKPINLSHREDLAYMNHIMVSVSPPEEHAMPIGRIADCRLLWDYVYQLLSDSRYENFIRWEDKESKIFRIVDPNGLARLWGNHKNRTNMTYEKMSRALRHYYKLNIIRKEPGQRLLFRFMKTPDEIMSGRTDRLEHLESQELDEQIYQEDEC

Sequence of HSF1 (Q00613 whole entry): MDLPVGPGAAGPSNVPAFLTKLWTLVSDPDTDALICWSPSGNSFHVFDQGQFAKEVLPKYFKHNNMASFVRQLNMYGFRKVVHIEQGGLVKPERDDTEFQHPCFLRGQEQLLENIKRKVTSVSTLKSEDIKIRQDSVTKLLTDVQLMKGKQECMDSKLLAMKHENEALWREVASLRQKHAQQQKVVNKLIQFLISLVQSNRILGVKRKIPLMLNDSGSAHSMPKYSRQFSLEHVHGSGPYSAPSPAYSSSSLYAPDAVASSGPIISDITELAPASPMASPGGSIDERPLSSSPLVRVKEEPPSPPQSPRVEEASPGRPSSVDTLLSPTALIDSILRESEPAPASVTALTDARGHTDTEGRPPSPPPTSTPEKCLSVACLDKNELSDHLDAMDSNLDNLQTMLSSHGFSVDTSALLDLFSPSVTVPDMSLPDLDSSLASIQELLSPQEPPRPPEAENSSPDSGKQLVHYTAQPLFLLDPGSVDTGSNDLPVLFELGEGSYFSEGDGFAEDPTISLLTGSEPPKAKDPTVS

Regarding TCGACT, the binding signal with FEV was 1.42 fold enrichment (6-mer frequency, TF over GST control); in the assay with ETV5 it was 1.35 fold enrichment (6-mer frequency, TF over GST control); with HSF1 it was 1.57 fold enrichment (6-mer frequency, TF over GST control); with SPIC, 1.41 fold enrichment (6-mer frequency, TF over GST control); with ELF4, 1.51 fold enrichment (6-mer frequency, TF over GST control); in the assay with ELK4, 1.52 fold enrichment (6-mer frequency, TF over GST control). In addition, the binding signal was 1.33 fold enrichment (6-mer frequency, TF over GST control) with ETV2; 1.49 fold enrichment (6-mer frequency, TF over GST control) with ELF3; 1.36 fold enrichment (6-mer frequency, TF over GST control) with CRX; 1.38 fold enrichment (6-mer frequency, TF over GST control) with ETV1; 1.34 fold enrichment (6-mer frequency, TF over GST control) with ERF; 1.27 fold enrichment (6-mer frequency, TF over GST control) with ETV3L. For the same sequence, the binding signal in the assay with ETS2 is 1.37 fold enrichment (6-mer frequency, TF over GST control); with SPDEF, 1.29 fold enrichment (6-mer frequency, TF over GST control); with ETV7 it was 1.32 fold enrichment (6-mer frequency, TF over GST control); with ELF5, 1.28 fold enrichment (6-mer frequency, TF over GST control); with ETV3, 1.4 fold enrichment (6-mer frequency, TF over GST control); with ETV6, 1.35 fold enrichment (6-mer frequency, TF over GST control).
